IL-1B inflam inh – qHTS for Inhibitors of Inflammasome Signaling: IL-1-beta AlphaLISA Primary Screen; THP-1 LPS/ATP IL-1B secretion, AlphaLISA, 16 h; stronger effect = lower value; activity change, % at 57.5 µM; hit rate 4.7% among 360,000; AID 743279, 2014; in the data active means activity change below about -50%; inconclusive means mostly about -30% to -49%; further: on the % scale 0 is the no-effect control and ±100 the full control effect
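THP-1 cells pretreated 1 hr with compounds (up to 57.5 uM final), then stimulated with LPS (250 ng/mL final) plus ATP (1.25 mM final); secreted IL-1B measured by AlphaLISA after 16 hr, decreased signal indicating inhibition.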
TGFb SMAD3 inh – qHTS for Inhibitors of TGF-b; Potency, µM (series often up to 46.1 µM), for the others: at the highest dose activity, negative = inhibition, most hits filed as inhibitors; HepG2 CAGA-GFP TGF-b/SMAD3 reporter, GFP fluorescence, 18 h; TGF-beta stimulated, 500 pg/mL final; hit rate 1.2% among 410,000; further: potency means the concentration at half of the fitted maximal effect; on the % scale 0 is the no-effect control and ±100 the full control effect; nearly all actives have a fitted effect of over 65% in size
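Inhibition was scored as loss of TGF-beta-induced (500 pg/mL final, 18 hours, 37 degrees C) GFP in HEPG2 cells carrying a CAGA-GFP reporter, in DMEM with 1% FBS. Well GFP was summed per cell; Activity was normalised to unstimulated and stimulated DMSO wells, then concentration-response fitting.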
TDP1 inh – qHTS Assay for Inhibitors of Tyrosyl-DNA Phosphodiesterase (TDP1); Potency, µM (series often up to 130 µM), inactives show top-dose activity change, negative = inhibition, hits mostly inhibitors; recombinant TDP1, AlphaScreen DNA substrate cleavage; hit rate 0.28% among 350,000; further: potency means the concentration at half of the fitted maximal effect; on the % scale 0 is the no-effect control and ±100 the full control effect; nearly all actives have a fitted effect of over 40% in size
Target sequence (Q9NUW8 whole entry, looked up): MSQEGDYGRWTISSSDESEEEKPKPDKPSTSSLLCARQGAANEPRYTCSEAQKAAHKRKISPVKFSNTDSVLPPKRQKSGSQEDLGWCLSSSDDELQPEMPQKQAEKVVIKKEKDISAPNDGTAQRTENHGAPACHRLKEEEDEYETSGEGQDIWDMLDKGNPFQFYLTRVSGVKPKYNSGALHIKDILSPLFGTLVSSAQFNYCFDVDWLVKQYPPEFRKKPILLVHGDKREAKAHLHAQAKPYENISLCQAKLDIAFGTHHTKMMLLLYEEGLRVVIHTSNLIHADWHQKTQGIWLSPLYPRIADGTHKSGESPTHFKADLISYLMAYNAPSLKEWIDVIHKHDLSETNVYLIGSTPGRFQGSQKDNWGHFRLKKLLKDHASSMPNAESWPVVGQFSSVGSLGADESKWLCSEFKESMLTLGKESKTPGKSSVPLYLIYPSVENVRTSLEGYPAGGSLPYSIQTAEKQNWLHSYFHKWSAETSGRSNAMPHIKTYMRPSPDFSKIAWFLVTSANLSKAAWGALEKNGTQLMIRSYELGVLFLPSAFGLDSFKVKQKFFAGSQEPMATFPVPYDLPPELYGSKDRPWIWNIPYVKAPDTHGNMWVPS
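Signal: AlphaScreen proximity between streptavidin donor and anti-FITC acceptor beads on intact substrate. Reaction: Tdp1 1 nM, substrate 15 nM final, 5 min RT after 15 min compound preincubation.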
DT40 TDP1 no CPT – qHTS for Inhibitors of human tyrosyl-DNA phosphodiesterase 1 (TDP1): qHTS in cells in absence of CPT | DT40 Tdp1-/- hTDP1 cells, no CPT, ATP luminescence, 48 h | Potency, µM (titrated, usually from 46.2 µM), without a hit: top-dose activity change, negative = growth inhibition, usual class: inhibitors | hit rate 15% among 420,000 | AID 686978, 2013; further: potency means the concentration at half of the fitted maximal effect; on the % scale 0 is the no-effect control and ±100 the full control effect; nearly all actives have a fitted effect of over 55% in size
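Compound effects on proliferation are scored in DT40 Tdp1-/-;hTDP1 cells in the absence of CPT. ATP levels (CellTiter-Glo luminescence) are recorded after a ≥48 hr, 37 °C incubation.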
DT40 TDP1 CPT – qHTS for Inhibitors of human tyrosyl-DNA phosphodiesterase 1 (TDP1): qHTS in cells in presence of CPT | chicken DT40 Tdp1-/-;hTDP1 cells + 20 nM CPT, ATP luminescence, 48 h | Potency, µM (doses to about 46.2 µM), for inactives: at the highest dose activity change, negative = growth inhibition, hits mostly inhibitors | hit rate 12% among 420,000 | AID 686979, 2013; further: potency means the concentration at half of the fitted maximal effect; on the % scale 0 is the no-effect control and ±100 the full control effect; nearly all actives have a fitted effect of over 55% in size
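Cell growth measured by CellTiter-Glo luminescence after a minimum 48 h, 37 C compound exposure with 20 nM CPT in Tdp1-knockout DT40 cells stably expressing hTDP1, seeded 400/well; qHTS titration format.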
HepG2 tox – qHTS for Inhibitors of TGF-b: Cytotox Counterscreen. AID 588856, 2011. hit rate 0.76% among 410,000. Potency, µM (doses to about 46.1 µM), for inactives: at the highest dose activity change, negative = cytotoxicity, hits mostly cytotoxic. HepG2 CAGA-GFP viability, ATP luminescence, 18 h; further: potency means the concentration at half of the fitted maximal effect
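HepG2 CAGA-GFP cells (1000/well, DMEM with 1% FBS) received compound, then TGF-beta at 500 pg/mL final, and were incubated 18 hours at 37 degrees C. Viability was read by CellTiter-Glo luminescence. Media-only wells were set as complete cell-killing and DMSO as no toxicity.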
* = called active by the depositor; ? = inconclusive; · = no result given; [ ] = remark or other dose. The list is not random: actives were taken first. Their share in the collection is about 18%. Unless noted, the call rests on the fitted dose curve; in most records, active means well fitted curve in the direction sought with a large enough effect; inconclusive means small, poorly fitted or top-dose-only effect, or another doubt; inactive means no such curve, though single readings can be large; an effect the other way counts as inactive or inconclusive.

SMILES	IL-1B inflam inh	TGFb SMAD3 inh	TDP1 inh	DT40 TDP1 no CPT	DT40 TDP1 CPT	HepG2 tox
CS(=O)(=O)N(CC(=O)N/N=C/c1cc([N+](=O)[O-])ccc1Cl)c1ccccc1	-6	-12%	4%	18µM*	?	-30%
Cc1ccc2nc(N3CCN(C(=O)C4COc5ccccc5O4)CC3)sc2c1 (stereo not drawn)	·	?	3%	?	?	-31%
OC1(c2cccnc2)CCN(Cc2ccc3c(c2)CN(Cc2cc(F)cc(F)c2)CCO3)CC1	·	·	·	?	5%[9.04 µM]	·
COc1ccc(-c2nnc(CSc3nc4ccccc4c(=O)n3CC(C)C)o2)cc1OC	-16	?	2%	16µM*	?	-7%
Cc1ccc(CNCC(O)(c2ccccc2)c2ccccc2)cc1	-11	-27%	·	21µM*	?	-40%
COc1ccc(/C=N/NC(=O)c2ccco2)cc1Cn1nc(C)cc1C	19	10%	-2%	-21%	-2%	2%
COC(=O)C1C(=O)C2=C(CC1C)NC(C)=C(C(=O)OCc1ccc(OC)cc1)C2c1ccc(C)o1 (stereo not drawn)	-21	-12%	4%	10µM*	?	-22%
CO/N=C/NC(=O)c1ccc([N+](=O)[O-])c(CS(=O)(=O)c2ccc(Cl)cc2)c1	0	-11%	5%	10µM*	7.3µM*	-8%
Cc1ccc2c(c1)N(C(=O)N1CCC(C(=O)Nc3cccc(F)c3)CC1)CCO2	·	?	0%	18µM*	?	-24%
Cn1cc(CN2CCCC(C(=O)Nc3cccc(-n4cccn4)c3)C2)cn1 (stereo not drawn)	3	-7%	2%	26%	1%	-20%
CN(C(=O)CSc1nc(-c2ccccc2)cn1N)C(c1ccccc1)c1ccccc1	?	?	2%	26µM*	21µM*	-50%
COc1ccc(NC(=O)CSc2nc(-c3ccco3)cc(C(F)(F)F)n2)c(OC)c1	·	2%	2%	-12%	-8%	-1%
COC(=O)c1c(-c2cc(OC)c(OC)c(OC)c2)c2ccc(OCc3ccccn3)cc2c(=O)n1-c1ccc(N)cc1	·	·	13%[56.1 µM]	·	·	·
COc1ccc(C(=O)O/N=C(\N)Cc2ccc([N+](=O)[O-])cc2)c(OC)c1	-11	9%	·	1.8µM*	1.3µM*	3%
CC(O)C1CCC2C3CCC4CC(O)CCC4(C)C3C(=O)CC12C (stereo not drawn)	-9	13%	·	?	-27%	0%
O=C(NC1CCCCC1)C1c2ccccc2OCC(=O)N1Cc1cccnc1 (stereo not drawn)	6	·	·	1%	2%	·
Cc1cc(C)cc(OCc2nc3ncc(Br)cc3[nH]2)c1	41	-12%	·	2.3µM*	2.3µM*	-34%
CCCCn1c(=N)n(CC(O)COc2cccc(C)c2)c2ccccc21 (stereo not drawn)	-94*	?	0%	13µM*	12µM*	-95%
O=C(CSc1nnnn1C1CCCCC1)N1CCOCC1	-20	6%	4%	-11%	?	2%
COC(=O)CCCn1cc(CN2CC(N3CCN(Cc4cccc(C)c4)CC3)CS2(=O)=O)nn1 (stereo not drawn)	57	·	·	-18%	-3%	·
CCN(CC(=O)NC1CCS(=O)(=O)C1)S(=O)(=O)c1ccc(Cl)c(C(F)(F)F)c1 (stereo not drawn)	13	18%	-5%[0.505 µM]	6%	4%	0%
CC(O)c1nc2ccccc2n1CCCc1ccccc1 (stereo not drawn)	-8	-21%	4%	-25%	18µM*	-26%

Compound activity from PubChem.
